Data taken from PMC7819943, “Rice protein-binding microarrays: a tool to detect cis-acting elements near promoter regions in rice”.
Whole data set: some 35,000 sequences, median “fluorescence intensity (a.u.)” near 10,000, cut for the highest 2% near 52,000. This is one part of a sample in which the highest values are shown more often than they occur.

These sequences were tested against T1, OsWOX13 (Oryza sativa, UniProt Q5QMM3 1-267) (assay: protein-binding microarray (RPBM); PBS, 2% BSA, 51.3 ng/ul salmon testes DNA, 50 uM zinc acetate, 200 nM TF, 25 C, 1 h; high values mean tight binding). Settings: protein: recombinant; tags: N-terminal polyhistidine and DsRed monomer fusion (pET32a); label: CyDye5-dUTP incorporated in the synthesized complementary strand; 3' TTTTT single-stranded linker to array surface; dsDNA, one strand shown.
T1 sequence: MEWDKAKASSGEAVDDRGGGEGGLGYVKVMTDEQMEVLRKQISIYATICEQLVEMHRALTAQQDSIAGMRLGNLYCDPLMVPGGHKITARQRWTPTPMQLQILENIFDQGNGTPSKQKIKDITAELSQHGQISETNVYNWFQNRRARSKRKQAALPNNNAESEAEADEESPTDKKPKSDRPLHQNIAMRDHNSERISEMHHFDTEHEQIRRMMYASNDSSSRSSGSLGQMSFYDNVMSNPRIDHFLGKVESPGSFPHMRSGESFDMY
In short: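 An Axon 4000B scanner gave the binding signal as per-feature fluorescence intensity in arbitrary units. This followed washing of a custom Agilent array that had been incubated for 1 h at 25 °C with 200 nM protein in PBS, 2% BSA, salmon testes DNA and 50 µM zinc acetate. The proteins were transcription factors fused at the N-terminus to polyhistidine and DsRed, expressed in E. coli BL21-CodonPlus and purified on Ni–NTA.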

| Sequence | binding signal |
| --- | --- |
| GAGGGAGTACTAATTATTTAATTTGATGATTATAATACTTCGGAGTCACCTAGTGCAG | 17900 fluorescence intensity (a.u.) |
| ACAAGTTGATGGGGACACTTTTCTTATGTAGTATATAATTCGGAGTCACCTAGTGCAG | 3270 fluorescence intensity (a.u.) |
| TTGATAGTAAATCAAACATTAATAAAGGCCTGTTCACTTTCGGAGTCACCTAGTGCAG | 8860 fluorescence intensity (a.u.) |
| GATTAATTGAAAGTTTACATGGACGACGTTGACTCGGGGCCGGAGTCACCTAGTGCAG | 54700 fluorescence intensity (a.u.) |
| TTGGCGATTGATTGGGGAAAGGAAACTTTGCTAGGTCAATCGGAGTCACCTAGTGCAG | 53500 fluorescence intensity (a.u.) |
| GGAATTAATTAATGAATCACGTAGGCTACCTGGGTTGAAGCGGAGTCACCTAGTGCAG | 45800 fluorescence intensity (a.u.) |
| TTGTAGATTTATACCTGTCCTAATCAGAGTATACTGTATTCGGAGTCACCTAGTGCAG | 3990 fluorescence intensity (a.u.) |
| GCTGATGACTTTTCTCCCGGTTTCATATTTTCTTTTAGAACGGAGTCACCTAGTGCAG | 8420 fluorescence intensity (a.u.) |
| GTGATGAGTGATGACCCGGAGAATGAGAGAGGCGACTGTGCGGAGTCACCTAGTGCAG | 3800 fluorescence intensity (a.u.) |
| GTAATTGACAACTGACAACCGACAGTTATTGACTCATTCCCGGAGTCACCTAGTGCAG | 54900 fluorescence intensity (a.u.) |
| TATCTCTAATTTAGTTAATTTAACTTGTTGATCGATCGCTCGGAGTCACCTAGTGCAG | 21700 fluorescence intensity (a.u.) |
| AATATAAATTAAATTTTATTTGCTAAAATTAATATCATTGCGGAGTCACCTAGTGCAG | 15000 fluorescence intensity (a.u.) |
| AAATCATTAATAGTGCGTGATTAATTGAGTATTAATTATTCGGAGTCACCTAGTGCAG | 8480 fluorescence intensity (a.u.) |
| ACGTAATTATAATTTATTTTGTTATGAGTTGGTTTATCACCGGAGTCACCTAGTGCAG | 62600 fluorescence intensity (a.u.) |
| CATCTGGCGATTGCATATTAATTTGCATGGCGAAGCTTCCCGGAGTCACCTAGTGCAG | 5830 fluorescence intensity (a.u.) |
| GATCAAATTAATAGGTAACCCGCTGGTCAAACCTATGGGTCGGAGTCACCTAGTGCAG | 18000 fluorescence intensity (a.u.) |
| CCAAATGATATAATCATGGCACATGGAGTACTGCTTAAGACGGAGTCACCTAGTGCAG | 9170 fluorescence intensity (a.u.) |
| TTGCCAATTATGATTGGAGATTTACAAGTAGACTTCAATACGGAGTCACCTAGTGCAG | 18500 fluorescence intensity (a.u.) |
| GTAATTTATATTGAAATGCAATTACTTCCTCCGTTTCACCCGGAGTCACCTAGTGCAG | 21800 fluorescence intensity (a.u.) |
| TGCTTTTCATGTTTATTGATTTAGGCGCACCTGTTCTGTTCGGAGTCACCTAGTGCAG | 3190 fluorescence intensity (a.u.) |

| Sequence | binding signal |
| --- | --- |
| TGCCCCAATGATTTTGTACCACAGACCAGCTCAAGTTGCCCGGAGTCACCTAGTGCAG | 4400 fluorescence intensity (a.u.) |
| TGTAATTATAATTTATTTTGTGATGAGTTGTTTTATCACTCGGAGTCACCTAGTGCAG | 55800 fluorescence intensity (a.u.) |
| AAAATTAAATTGATGGTATTACTAGCATTAATTAGCCACTCGGAGTCACCTAGTGCAG | 62800 fluorescence intensity (a.u.) |
| TGTTACTAATTTATTTGGAGGCTTCATGGTTGACCTATTGCGGAGTCACCTAGTGCAG | 3440 fluorescence intensity (a.u.) |
| GTATGGATCACCTGATTAATTGGGCCGTCGTTCCATTCCCCGGAGTCACCTAGTGCAG | 9310 fluorescence intensity (a.u.) |
| TTTATAATTAGTATCAAAACATCCGATATGATAGTTACTTCGGAGTCACCTAGTGCAG | 17100 fluorescence intensity (a.u.) |
| GAGAACTCTAATGAATTAGATTATATTCATGCTTGTTGATCGGAGTCACCTAGTGCAG | 5820 fluorescence intensity (a.u.) |
| TGTTATAATAGTGTAGATTGATCGATATAATTGTATATGACGGAGTCACCTAGTGCAG | 3170 fluorescence intensity (a.u.) |
| AGATGCTGATTGGTTGCGAACTATCTGTTCAATTTGCATCCGGAGTCACCTAGTGCAG | 46300 fluorescence intensity (a.u.) |
| GATAAGTGATTGATTAACTACTAATTTAATTATCACTGTGCGGAGTCACCTAGTGCAG | 63300 fluorescence intensity (a.u.) |
| AGATAGATAGATAGATAGATAGATAGATAGATAGATAGATCGGAGTCACCTAGTGCAG | 55700 fluorescence intensity (a.u.) |
| TACATGATGGGAAAATAGACTTTTGCAGCAGAGATTGAATCGGAGTCACCTAGTGCAG | 10200 fluorescence intensity (a.u.) |
| TCATTGATTGATTGGTACTACTACTGCTAGAAGAAAAGGCCGGAGTCACCTAGTGCAG | 55200 fluorescence intensity (a.u.) |
| CTTAACAACTGAACTGATTGAGACAGTAGATGAAATGGAACGGAGTCACCTAGTGCAG | 21400 fluorescence intensity (a.u.) |
| CTGATTTAAATTGAAAGCAACCGTCTTTTGATTTGTGTAGCGGAGTCACCTAGTGCAG | 57100 fluorescence intensity (a.u.) |
| CAGAATGACAACATTGACTGATTGACACTAGAAATACATACGGAGTCACCTAGTGCAG | 39000 fluorescence intensity (a.u.) |
| GTTTATGTTAGTGCTAGTGATTAGTACTTAAACATTCAGACGGAGTCACCTAGTGCAG | 4010 fluorescence intensity (a.u.) |
| TCTTGATTGAAACAATCTTTTGATCCCATAATCTTGCCCGCGGAGTCACCTAGTGCAG | 63700 fluorescence intensity (a.u.) |
| AATAAAATAATAATTATATAATTTTAGTAAGATAATTGAACGGAGTCACCTAGTGCAG | 19200 fluorescence intensity (a.u.) |
| ACCCATCACTAATCAGTAATCACAGTATTACTATTAAATTCGGAGTCACCTAGTGCAG | 9220 fluorescence intensity (a.u.) |

| Sequence | binding signal |
| --- | --- |
| GTACCAATTTAATTTATGTATCAATAAGAACATATCATGTCGGAGTCACCTAGTGCAG | 22800 fluorescence intensity (a.u.) |
| TCCAGGTGATGGTAATGATATTGACATGCCCTCATCTAGTCGGAGTCACCTAGTGCAG | 3770 fluorescence intensity (a.u.) |
| TCCAAATCCTACAATAATTGATTGAATCAAACACAGAAAGCGGAGTCACCTAGTGCAG | 41200 fluorescence intensity (a.u.) |
| AAGAATTAATTAATGTTTAACTAGATGGCCTTATTATCTCCGGAGTCACCTAGTGCAG | 34300 fluorescence intensity (a.u.) |
| TTGTAAAATTATATTTATTTAAGATGAAGGGAGTACTATCCGGAGTCACCTAGTGCAG | 4920 fluorescence intensity (a.u.) |
| CTCAGCCTGATTAATCGGAGATAATGAGTCTACGAATTTGCGGAGTCACCTAGTGCAG | 9790 fluorescence intensity (a.u.) |
| GCTACAATAATTAATCAATTAATTAAATTAAATTAAGTGGCGGAGTCACCTAGTGCAG | 55300 fluorescence intensity (a.u.) |
| ATTGCTGATTGTCTGTTCTTTTACTTGACATAACCTGAATCGGAGTCACCTAGTGCAG | 30100 fluorescence intensity (a.u.) |
| GATCTAATTTGAAATGTGATAAATTGTTTTCAATAAATGGCGGAGTCACCTAGTGCAG | 27700 fluorescence intensity (a.u.) |
| CCTTAATTACATTGTATATAGTGATGTATGATTTATTTTACGGAGTCACCTAGTGCAG | 14700 fluorescence intensity (a.u.) |
| TTAATTAATAATATGTTAATGATTTTCTCATCTTACCTTACGGAGTCACCTAGTGCAG | 13400 fluorescence intensity (a.u.) |
| CTTTACAATTAATACATGTTCCACTTGTCTCTCTCACAGACGGAGTCACCTAGTGCAG | 4970 fluorescence intensity (a.u.) |
| TTATCGAACATACTAATTGACTCTCAGGGAGTCAAGGATCCGGAGTCACCTAGTGCAG | 7680 fluorescence intensity (a.u.) |
| TTGATGTGCAATAATTAACGAGAGAAGAGTTTTCCCATAGCGGAGTCACCTAGTGCAG | 10300 fluorescence intensity (a.u.) |
| GAAATTAATTTTAATAGTGTTTTCATATTATTTCCATGCGCGGAGTCACCTAGTGCAG | 46500 fluorescence intensity (a.u.) |
| CACGAAATTAATTTAGCTCTACATCCGTTCTGTTTATGAACGGAGTCACCTAGTGCAG | 8960 fluorescence intensity (a.u.) |
| AAATTTATGTAATTATTATTTATTTTATTGTGACTTGATTCGGAGTCACCTAGTGCAG | 8590 fluorescence intensity (a.u.) |
| GTATGATTATCTTTCTTCGAGTAATTAACACGAAACGATGCGGAGTCACCTAGTGCAG | 40700 fluorescence intensity (a.u.) |
